“And” between values parts separate entries of the source, which are not always exact repeats. Identical values can stand only once. Results filed as inconclusive are left out. The source made the active and inactive calls. Unless noted, the call rests on the fitted dose curve; in most records, active means well fitted curve in the direction sought with a large enough effect; inconclusive means small, poorly fitted or top-dose-only effect, or another doubt; inactive means no such curve, though single readings can be large; an effect the other way counts as inactive or inconclusive.
Assays:
[1] = test system: Zika virus NS2B-NS3 protease; assay: Primary screen GU AMC qHTS for Zika virus inhibitors (AID 1347154);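 further: 0% = no-inhibitor control and -100% = no-enzyme control; nearly all actives have a fitted effect of over 70% in size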
In short: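 Unlinked Zika NS2B hydrophilic domain–NS3 protease complex at 25 nM in 10 mM Tris-HCl pH 8.0, 0.01% Tween 20, with an AMC peptide substrate. Fluorescence change (340/450 nm) over 15 min at room temperature, normalized to controls, fitted to 4-parameter Hill.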

[2] = Primary qHTS for small molecule stabilizers of the endoplasmic reticulum resident proteome: Secreted ER Calcium Modulated Protein (SERCaMP) assay (AID 1508630); further: on the % scale 0 is the no-effect control and ±100 the full control effect
In short: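 The SH-SY5Y reporter protocol was run at 3 concentrations up to 38.3 uM (primary) or 11 concentrations (follow-up): 16 h compound, 100 nM thapsigargin for 4 h, then extracellular luciferase luminescence.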

[3] = biological target: Glucocorticoid receptor (Homo sapiens) (UniProt P04150); assay: GR-EFC Redistribution (AID 451; calls by dose curve; further: potency means the concentration at half of the fitted maximal effect); details: CHO-K1 GR-EFC translocation, beta-gal luminescence, 2 h
Chain of Glucocorticoid receptor (Homo sapiens) (P04150 whole entry, looked up, the tested form may be a part): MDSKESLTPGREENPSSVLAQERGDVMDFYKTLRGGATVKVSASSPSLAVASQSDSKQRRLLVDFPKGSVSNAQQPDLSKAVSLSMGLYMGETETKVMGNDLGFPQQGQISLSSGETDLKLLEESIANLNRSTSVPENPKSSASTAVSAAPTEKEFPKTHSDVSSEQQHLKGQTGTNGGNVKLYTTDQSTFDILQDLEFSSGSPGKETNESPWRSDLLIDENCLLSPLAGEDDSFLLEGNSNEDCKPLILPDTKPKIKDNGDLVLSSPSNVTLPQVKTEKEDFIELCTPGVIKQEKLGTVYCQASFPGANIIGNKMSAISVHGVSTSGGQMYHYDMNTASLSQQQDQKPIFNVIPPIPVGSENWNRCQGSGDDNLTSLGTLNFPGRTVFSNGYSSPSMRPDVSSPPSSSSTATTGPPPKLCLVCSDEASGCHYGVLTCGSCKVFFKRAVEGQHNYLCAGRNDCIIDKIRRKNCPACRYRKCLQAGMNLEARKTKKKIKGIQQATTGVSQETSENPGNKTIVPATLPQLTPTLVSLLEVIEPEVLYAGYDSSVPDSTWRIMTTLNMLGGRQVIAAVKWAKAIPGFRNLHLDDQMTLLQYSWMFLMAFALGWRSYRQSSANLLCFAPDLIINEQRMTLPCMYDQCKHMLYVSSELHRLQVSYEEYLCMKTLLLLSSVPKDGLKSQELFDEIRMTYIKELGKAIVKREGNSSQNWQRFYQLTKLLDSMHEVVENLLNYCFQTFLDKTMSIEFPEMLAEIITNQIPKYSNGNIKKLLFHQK
In short: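 CHO-K1 cells expressing nuclear EA and GR-ED fragments of b-gal; compounds titrated up to 46 uM final, 2 h at 37 C. GR nuclear translocation read as complemented b-gal luminescence after 1 h RT detection.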

[4] = biological target: 3',5'-cyclic-AMP phosphodiesterase 4B (Homo sapiens) (UniProt Q07343); assay: qHTS Assay for Inhibitors of PDE-IV (AID 607; active means well fitted activation curve with a large enough effect in the main read-out, with a control signal flat, not every such curve was filed as active; further: % of control where 0% means no effect)
Chain of 3',5'-cyclic-AMP phosphodiesterase 4B (Homo sapiens) (Q07343 whole entry, looked up): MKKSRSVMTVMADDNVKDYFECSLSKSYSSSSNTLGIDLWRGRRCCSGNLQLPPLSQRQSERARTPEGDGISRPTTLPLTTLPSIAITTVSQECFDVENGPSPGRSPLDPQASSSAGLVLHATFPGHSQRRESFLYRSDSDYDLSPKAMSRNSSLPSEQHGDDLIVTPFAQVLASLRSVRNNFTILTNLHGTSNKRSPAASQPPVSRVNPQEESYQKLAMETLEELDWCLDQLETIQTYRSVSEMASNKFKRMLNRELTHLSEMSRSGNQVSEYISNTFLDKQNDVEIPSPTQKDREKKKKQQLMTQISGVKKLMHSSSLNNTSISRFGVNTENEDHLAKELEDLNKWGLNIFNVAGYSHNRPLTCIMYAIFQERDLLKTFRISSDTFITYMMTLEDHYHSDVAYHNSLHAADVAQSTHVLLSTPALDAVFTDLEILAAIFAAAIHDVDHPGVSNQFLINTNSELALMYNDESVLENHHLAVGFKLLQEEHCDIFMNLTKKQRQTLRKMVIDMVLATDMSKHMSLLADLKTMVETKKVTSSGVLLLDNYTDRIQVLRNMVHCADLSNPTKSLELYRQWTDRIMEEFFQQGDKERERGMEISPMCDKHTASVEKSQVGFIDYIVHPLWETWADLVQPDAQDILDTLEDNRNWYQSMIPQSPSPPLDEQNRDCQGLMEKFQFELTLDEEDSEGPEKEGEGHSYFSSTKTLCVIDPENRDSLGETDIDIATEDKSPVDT
In short: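 The readout is membrane depolarisation from a cAMP-sensing CNG channel, detected with a potential dye at ex 535/em 590. Cells were HEK293-derived (endogenous PDE-IV) at 1000 cells/well, titrated up to 22.9 uM final.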

[5] = biological target: Cytochrome P450 2D6 (Homo sapiens) (UniProt P10635); assay: qHTS Assay for Inhibitors and Substrates of Cytochrome P450 2D6 (AID 891); further: potency means the concentration at half of the fitted maximal effect; nearly all actives have a fitted effect of over 60% in size
Chain of Cytochrome P450 2D6 (Homo sapiens) (P10635 whole entry, looked up): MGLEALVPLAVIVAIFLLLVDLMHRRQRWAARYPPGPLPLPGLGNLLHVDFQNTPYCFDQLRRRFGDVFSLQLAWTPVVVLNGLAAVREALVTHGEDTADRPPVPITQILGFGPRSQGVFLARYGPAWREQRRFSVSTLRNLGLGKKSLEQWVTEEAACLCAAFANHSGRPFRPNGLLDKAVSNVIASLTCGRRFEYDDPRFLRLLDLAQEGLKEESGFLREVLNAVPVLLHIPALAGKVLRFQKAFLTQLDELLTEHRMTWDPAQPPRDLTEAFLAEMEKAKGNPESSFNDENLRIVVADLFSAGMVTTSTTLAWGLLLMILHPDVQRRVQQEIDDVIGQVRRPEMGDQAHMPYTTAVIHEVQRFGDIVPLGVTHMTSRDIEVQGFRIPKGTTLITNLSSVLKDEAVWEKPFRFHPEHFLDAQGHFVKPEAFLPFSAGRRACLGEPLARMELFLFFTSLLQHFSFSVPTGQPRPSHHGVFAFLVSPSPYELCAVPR
In short: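 Luminescent read-out of luciferin formed by 5 nM human CYP2D6 demethylating 30 uM Luciferin-ME EGE (Km level) over 60 min at room temperature after NADPH regeneration addition. Data normalized to full inhibition by 1.43 uM quinidine.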

[6] = biological target: Ubiquitin carboxyl-terminal hydrolase 1 (Homo sapiens) (UniProt O94782); assay: Inhibitors of USP1/UAF1: Pilot qHTS (AID 504865);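 further: rhodamine fluorescence freed from ubiquitin-rhodamine substrate followed over time; top concentration of the series differs between compounds; on the % scale 0 is the no-effect control and ±100 the full control effect; nearly all actives have a fitted effect of over 35% in size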
Chain of Ubiquitin carboxyl-terminal hydrolase 1 (Homo sapiens) (O94782 whole entry, looked up): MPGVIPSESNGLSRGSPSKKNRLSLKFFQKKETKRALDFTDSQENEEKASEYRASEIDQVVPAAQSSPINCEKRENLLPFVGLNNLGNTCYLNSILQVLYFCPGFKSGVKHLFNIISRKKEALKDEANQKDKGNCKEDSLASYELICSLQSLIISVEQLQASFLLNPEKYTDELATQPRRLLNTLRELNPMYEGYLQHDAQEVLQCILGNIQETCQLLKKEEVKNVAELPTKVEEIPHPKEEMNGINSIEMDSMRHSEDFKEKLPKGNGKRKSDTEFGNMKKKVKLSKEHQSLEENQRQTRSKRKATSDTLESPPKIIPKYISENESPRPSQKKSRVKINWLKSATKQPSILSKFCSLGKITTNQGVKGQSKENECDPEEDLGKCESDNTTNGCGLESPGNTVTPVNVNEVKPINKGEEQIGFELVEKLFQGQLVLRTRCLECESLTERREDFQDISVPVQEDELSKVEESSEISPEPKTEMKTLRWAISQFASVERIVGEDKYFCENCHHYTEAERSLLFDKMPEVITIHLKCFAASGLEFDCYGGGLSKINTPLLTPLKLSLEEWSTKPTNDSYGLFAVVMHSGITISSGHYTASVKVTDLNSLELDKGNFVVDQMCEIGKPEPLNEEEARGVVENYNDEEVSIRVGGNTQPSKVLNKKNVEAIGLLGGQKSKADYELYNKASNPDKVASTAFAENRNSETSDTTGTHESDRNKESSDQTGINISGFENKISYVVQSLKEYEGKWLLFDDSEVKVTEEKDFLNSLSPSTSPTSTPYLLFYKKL
In short: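 USP1/UAF1 complex (1nM) preincubated with compound 15 min at room temperature, then Ub-Rho substrate (150nM final) added. Fluorescence read kinetically at 480/540 nm, 6 reads every 60 seconds. Buffer: 50mM HEPES pH 7.8, 0.5mM EDTA, 0.1 mg/ml BSA, 1mM TCEP, 0.01% Tween-20.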

[7] = biological target: DNA dC->dU-editing enzyme APOBEC-3G (Homo sapiens) (UniProt Q9HC16); assay: qHTS for inhibitors of Vif-A3G interactions: Validation (AID 588379); further: 0% is about no effect
Chain of DNA dC->dU-editing enzyme APOBEC-3G (Homo sapiens) (Q9HC16 whole entry, looked up): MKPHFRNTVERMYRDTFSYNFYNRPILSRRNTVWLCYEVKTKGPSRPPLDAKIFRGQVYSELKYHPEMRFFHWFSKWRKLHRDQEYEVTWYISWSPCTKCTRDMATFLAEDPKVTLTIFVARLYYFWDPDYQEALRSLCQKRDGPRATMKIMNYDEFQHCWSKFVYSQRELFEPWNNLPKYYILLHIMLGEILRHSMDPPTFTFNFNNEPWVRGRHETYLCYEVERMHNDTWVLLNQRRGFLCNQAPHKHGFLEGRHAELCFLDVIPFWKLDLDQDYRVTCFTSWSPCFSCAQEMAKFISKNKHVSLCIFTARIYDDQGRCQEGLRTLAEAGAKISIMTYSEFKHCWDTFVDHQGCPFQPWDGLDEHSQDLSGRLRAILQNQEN
In short: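 Yellow fluorescence (Ex 488, Em 500-530) of Vif-coexpressing HeLa A3G-eYFP cells, scanned by Acumen cytometer, reports blocked A3G degradation. Cells plated at 700/well overnight at 37 deg C before compound addition, then a further overnight compound incubation at 37 deg C.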

[8] = Counterscreen qHTS for small molecule stabilizers of the endoplasmic reticulum resident proteome: GLuc-NoTag assay (AID 1508627); further: potency means the concentration at half of the fitted maximal effect;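 on activity change, negative = inhibition: SH-SY5Y cells given compound then 100 nM thapsigargin to empty ER calcium; 0% = thapsigargin alone and -100% = DMSO vehicle control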
In short: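 Counterscreen line: SH-SY5Y-GLuc-NoTag. Seed, 5 h; compound, 19 h; thapsigargin 100 nM, 4 h; 37C/5% CO2. Readout: secreted GLuc luminescence, coelenterazine 0.07x final, no lysis.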

[9] = AP1 Signaling Pathway (AID 357; active means well fitted curve in either direction with a large enough effect, not every such curve was filed as active;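 further: ME-180 reporter cells stimulated with EGF at its EC50 level; on the % scale 0 is the no-effect control and ±100 the full control effect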)
In short: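 In this screen, ME-180 cells in Opti-MEM with 0.5% dialyzed FBS received EC50 EGF and compound titrations for 5 h. AP-1 reporter beta-lactamase was detected via CCF4 ratio, giving AC50 for positive and negative modulators.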

[10] = biological target: Cytochrome P450 1A2 (Homo sapiens) (UniProt P05177); assay: p450-cyp1a2 (AID 410; calls by dose curve; further: potency means the concentration at half of the fitted maximal effect)
Chain of Cytochrome P450 1A2 (Homo sapiens) (P05177 whole entry, looked up): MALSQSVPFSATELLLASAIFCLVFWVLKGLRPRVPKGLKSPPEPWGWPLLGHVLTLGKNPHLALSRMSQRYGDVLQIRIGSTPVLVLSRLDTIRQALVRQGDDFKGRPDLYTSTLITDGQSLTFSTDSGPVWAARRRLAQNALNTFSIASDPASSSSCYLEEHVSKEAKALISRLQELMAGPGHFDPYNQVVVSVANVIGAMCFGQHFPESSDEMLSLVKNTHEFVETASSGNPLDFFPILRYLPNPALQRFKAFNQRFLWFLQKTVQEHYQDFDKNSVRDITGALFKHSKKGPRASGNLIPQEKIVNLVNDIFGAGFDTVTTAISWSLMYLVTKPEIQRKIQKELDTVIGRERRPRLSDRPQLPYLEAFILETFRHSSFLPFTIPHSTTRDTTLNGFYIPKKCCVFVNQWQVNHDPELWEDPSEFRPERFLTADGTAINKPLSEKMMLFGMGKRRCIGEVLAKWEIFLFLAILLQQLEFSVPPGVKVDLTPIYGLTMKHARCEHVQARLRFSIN
In short: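 Luminescent demethylation readout: Luciferin-ME (100uM, equal to Km) turned over by 20nM CYP1A2 for 60 min at room temperature after NADPH regeneration addition, following 10 min compound preincubation. Normalization used 57 uM furafylline as full inhibition.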

[11] = NFAT Signaling Pathway (AID 444; active means well fitted curve in either direction with a large enough effect, not every such curve was filed as active;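 further: carbachol stimulus at about its EC50 of 1 µM final; on the % scale 0 is the no-effect control and ±100 the full control effect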); details: Jurkat NFAT-bla M1, carbachol, beta-lactamase ratio, 5 h; at 38 µM (top of the series)
In short: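 Jurkat cells with NFAT-driven β-lactamase reporter and co-expressed M1 receptor, stimulated with carbachol (final 1 uM, ~EC50), compound titration, 5 h at 37 °C. CCF4 loaded 1 h at RT; 460/530 nm ratio gave %activity and AC50.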

[12] = Stat Signaling Pathway (AID 446; active means well fitted curve in either direction with a large enough effect, not every such curve was filed as active;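 further: ME-180 cervical cancer cells given 40 pM IL-6 alongside compound; SIE-controlled beta-lactamase reporter measured as 460/530 nm FRET emission ratio; on the % scale 0 is the no-effect control and ±100 the full control effect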)
In short: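 Emission at 460 and 530 nm (excitation 405 nm) reports SIE-controlled beta-lactamase in ME-180 cells. Cells received compound with 40 pM IL-6 for 5 hrs at 37 C; data scaled between 300 pM IL-6 and 125 nM JAK-inhibitor controls.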

[13] = biological target: Glucocorticoid receptor (Homo sapiens) (UniProt P04150); assay: GR-GFP Redistribution (AID 450;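 active means compounds whose dose series gives a full or clear partial fitted curve of increased nuclear translocation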; further: potency means the concentration at half of the fitted maximal effect); details: U2OS GR-GFP nuclear translocation, laser cytometry, 2 h
[14] = biological target: Mitogen-activated protein kinase 10 (Mus musculus) (UniProt Q61831); assay: JNK3 AlphaScreen Assay (AID 530; active means well fitted curve in either direction with a large enough effect, not every such curve was filed as active)
In short: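 Activity was read by AlphaScreen after JNK3-containing HepG2 lysate (cytokine pre-activated) phosphorylated biotinylated GST-cJun with 10 uM ATP at room temperature. Phospho-Ser73 cJun antibody with Protein-A acceptor beads provided detection.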

[15] = biological target: Cytochrome P450 3A4 (Homo sapiens) (UniProt P08684); assay: qHTS Assay for Activators of Cytochrome P450 3A4 (AID 885); further: nearly all actives have a fitted effect of over 65% in size
Chain of Cytochrome P450 3A4 (Homo sapiens) (P08684 whole entry, looked up): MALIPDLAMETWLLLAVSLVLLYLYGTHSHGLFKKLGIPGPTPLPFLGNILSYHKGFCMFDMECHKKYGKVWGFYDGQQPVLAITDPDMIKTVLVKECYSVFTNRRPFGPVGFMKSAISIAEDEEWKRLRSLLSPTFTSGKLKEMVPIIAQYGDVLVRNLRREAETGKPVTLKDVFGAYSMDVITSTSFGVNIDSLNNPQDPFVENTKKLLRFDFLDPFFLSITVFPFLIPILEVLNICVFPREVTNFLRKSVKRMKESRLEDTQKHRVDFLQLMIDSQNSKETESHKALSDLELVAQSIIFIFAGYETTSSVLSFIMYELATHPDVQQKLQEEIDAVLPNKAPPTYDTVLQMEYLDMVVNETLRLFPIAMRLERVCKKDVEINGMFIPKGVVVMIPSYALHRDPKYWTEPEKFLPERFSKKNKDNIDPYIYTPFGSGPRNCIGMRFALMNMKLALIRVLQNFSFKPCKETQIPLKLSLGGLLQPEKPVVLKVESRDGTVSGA
In short: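 Activators are scored by enhanced luminescence from CYP3A4 conversion of luciferin-PPXE (25uM, equal to KM) to luciferin, after 60 min at RT with an NADPH-regenerating system.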

[16] = qHTS Assay for Identification of Small Molecule Antagonists for NFkB Signaling Pathway (AID 895; active means well fitted inhibition curve with a large enough effect in the signal ratio, with a control signal flat, not every such curve was filed as active; the % refers to the signal ratio; further: on the % scale 0 is the no-effect control and ±100 the full control effect)
In short: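 ME-180 NFkB-bla cells (beta-lactamase under NFkB response element), plated overnight, treated with compound then 10 pM TNF alpha (about EC50) for 5 hrs at 37 C. LiveBLAzer FRET read at 460/530 nm emission, 405 nm excitation.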

[17] = biological target: Muscarinic acetylcholine receptor M1 (Rattus norvegicus) (UniProt P08482); assay: qHTS Assay for Antagonists of Acetylcholine Muscarinic M1 Receptor: Measurement of IP-One Response (AID 944); further: nearly all actives have a fitted effect of over 75% in size
In short: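 IP1 accumulation measured via TR-FRET between d2-IP1 and Eu-cryptate anti-IP1 antibody after carbachol (200 nM, EC80) stimulation for 30 min; rat M1-transfected CHO cells received compound 10 min before agonist.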

[18] = biological target: Pyruvate kinase (Leishmania mexicana) (UniProt Q27686); assay: qHTS Validation Assay for Inhibitors of Leishmania Mexicana Pyruvate Kinase (AID 945);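 further: 0% = DMSO only neutral control wells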
In short: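 The enzyme is a highly purified E451W mutant of LmPYK used at 0.2 nM. It converts 0.5 mM PEP and 0.1 mM ADP over 1 h at room temperature; product ATP is quantified by luciferase luminescence relative to DMSO controls.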

[19] = biological target: Pyruvate kinase PKM (Homo sapiens) (UniProt P14618); assay: qHTS Assay for Activators of Human Muscle Pyruvate Kinase (AID 954; active means well fitted curve in the direction sought with a large enough effect, not every such curve was filed as active;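 further: 0% = uninhibited enzyme and -100% = no enzyme or full thiadiazolimine inhibition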)
In short: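 PKM2, human, >95% pure, 0.1 nM; PEP 0.5 mM (Km), ADP 0.1 mM; 50 mM imidazole pH 7.2, 50 mM KCl, 0.01% Tween 20, 0.05% BSA; 1 h RT; luciferase luminescence readout.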

[20] = biological target: Alpha-galactosidase (Coffea arabica) (UniProt Q42656); assay: Counterscreen for Glucocerebrosidase Inhibitors: qHTS Assay for Coffee Bean alpha-Galactosidase at pH 4.5 (AID 957);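 further: plate controls were enzyme alone for no effect and no enzyme for full effect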
Chain of Alpha-galactosidase (Coffea arabica) (Q42656 whole entry, looked up): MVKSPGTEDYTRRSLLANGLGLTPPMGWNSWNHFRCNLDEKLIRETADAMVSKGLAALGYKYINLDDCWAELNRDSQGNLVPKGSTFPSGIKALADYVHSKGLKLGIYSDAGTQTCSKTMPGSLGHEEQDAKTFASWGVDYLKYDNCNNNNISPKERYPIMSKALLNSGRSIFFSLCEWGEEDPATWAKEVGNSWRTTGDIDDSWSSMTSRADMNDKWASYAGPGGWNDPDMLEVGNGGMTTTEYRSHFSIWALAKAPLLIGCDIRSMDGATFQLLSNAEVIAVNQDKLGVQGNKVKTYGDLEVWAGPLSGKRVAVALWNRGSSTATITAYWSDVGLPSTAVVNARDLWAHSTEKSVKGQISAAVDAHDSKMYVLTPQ
In short: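 Fluorogenic qHTS at pH 4.5 (citrate buffer with Tween-20): 2 nM enzyme, 80 uM 4-MU-alpha-galactoside substrate, compound titrated 0.7 nM to 77 uM, 20 min room temperature. Glycine/NaOH stop; 4-MU read Ex 365/Em 440; Hill-equation AC50 against no-enzyme and enzyme controls.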

[21] = biological target: Alpha-galactosidase A (Homo sapiens) (UniProt P06280); assay: Counterscreen for Glucocerebrosidase Inhibitors: qHTS Assay for Human alpha-Galactosidase at pH 4.5 (AID 992); further: 0% is about no effect
Chain of Alpha-galactosidase A (Homo sapiens) (P06280 whole entry, looked up): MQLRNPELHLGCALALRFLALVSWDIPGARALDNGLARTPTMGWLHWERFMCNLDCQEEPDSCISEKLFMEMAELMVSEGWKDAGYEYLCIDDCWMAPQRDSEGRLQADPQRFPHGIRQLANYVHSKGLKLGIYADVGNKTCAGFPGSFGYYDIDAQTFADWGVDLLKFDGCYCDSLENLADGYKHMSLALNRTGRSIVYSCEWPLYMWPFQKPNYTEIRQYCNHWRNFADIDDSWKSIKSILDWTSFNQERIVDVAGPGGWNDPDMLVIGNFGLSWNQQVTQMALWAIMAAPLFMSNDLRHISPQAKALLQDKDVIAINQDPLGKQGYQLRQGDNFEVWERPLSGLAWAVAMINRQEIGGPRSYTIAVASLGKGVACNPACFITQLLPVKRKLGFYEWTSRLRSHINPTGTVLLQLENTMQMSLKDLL
In short: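 Fluorogenic 4-MU alpha-D-galactoside (80 uM) hydrolysis, 2 nM enzyme, pH 4.5 citrate buffer + 0.005% Tween-20; 20 min RT; NaOH/glycine pH 10 stop; Ex365/Em440. Compounds titrated 0.7 nM–77 uM; Hill-equation AC50.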

[22] = biological target: alpha-glucosidase (Oryza sativa, rice) (UniProt Q653V4); assay: Counterscreen for Glucocerebrosidase Inhibitors: qHTS Assay for Rice alpha-Glucosidase at pH 5.0 (AID 997);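 further: 0% = full activity with enzyme and -100% = basal without enzyme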
In short: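 Endpoint fluorogenic assay at pH 5.0: compounds (0.7 nM to 77 uM) titrated against 4 nM rice enzyme and 400 uM 4-MU-alpha-glucoside for 20 min at room temperature; NaOH/glycine stop, read ex 365/em 440 nm, Hill-fitted AC50.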

[23] = biological target: Cytochrome P450 3A4 (Homo sapiens) (UniProt P08684); assay: qHTS Assay for Inhibitors and Substrates of Cytochrome P450 3A4 (AID 884); further: on the % scale 0 is the no-effect control and ±100 the full control effect; nearly all actives have a fitted effect of over 50% in size
In short: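 Luminescent readout of luciferin produced by CYP3A4 (20 nM) dealkylation of Luciferin-PPXE, 25 uM (its KM). NADPH-driven reaction ran 60 min at RT after 10 min compound preincubation; data scaled to 57 uM ketoconazole as 100% inhibition.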

[24] = Cell Viability qHTS for small molecule stabilizers of the endoplasmic reticulum resident proteome (AID 1508629); details: cell viability counter-screen, 100 nM thapsigargin for final 4 h
[25] = biological target: Cytochrome P450 2C9 (Homo sapiens) (UniProt P11712); assay: qHTS Assay for Inhibitors and Substrates of Cytochrome P450 2C9 (AID 883); further: potency means the concentration at half of the fitted maximal effect; nearly all actives have a fitted effect of over 60% in size
In short: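 10nM CYP2C9 + 100uM Luciferin-H (=KM), 25mM KPO4; cpd 10 min 37C; NADPH regen, 60 min 37C; stop/detect with P450 Glo-Buffer 20 min; luminescence. Norm. to 57uM sulphaphenazole as full inhibition.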

[26] = biological target: Cytochrome P450 2C19 (Homo sapiens) (UniProt P33261); assay: qHTS Assay for Inhibitors and Substrates of Cytochrome P450 2C19 (AID 899); further: potency means the concentration at half of the fitted maximal effect; nearly all actives have a fitted effect of over 60% in size
In short: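 Luminescent read-out of luciferin formed from Luciferin-H EGE (10uM, equal to KM). Enzyme 5nM in 50mM KPO4; compound added, 10 min at 37C, then NADPH regenerating system for 60 min at 37C. Full inhibition defined by 57uM ketoconazole.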

O=C(NC1CCCCC1)c1cn(CCN2CCOCC2)c2cc(Cl)ccc2c1=O
inactive: Potency [1] | Potency [2]

CCCCCCC[n+]1ccc(-c2cc[n+](CCCCCCC)cc2)cc1
inactive: Potency [3] > 46 µM | Potency [4] | Potency [6] | Potency [7] | Potency [1] | Potency [8]
active: Potency [5] 7.94 µM

C[C@H](N)Cc1c[nH]c2ccc(OCc3cccs3)cc12
inactive: outcome [9] | activity change, negative = inhibition [11] 7.25% | outcome [12] | Potency [13] > 46 µM | Potency [3] > 46 µM | outcome [14] | Potency [4] | Potency [15] | Potency [16] | Potency [17] | outcome [18] | outcome [19] | outcome [20] | outcome [21] | outcome [22] | Potency [7] | Potency [1] | Potency [8]
active: Potency [10] 1.58 µM and 126 nM | Potency [5] 0.794 µM

Cn1c2c(c3ccccc31)CCNCC2
inactive: Potency [23] | Potency [1] | Potency [8] | max response [24] 24.2%

Fc1ccc(C(OCCN2CCN(C/C=C\c3ccccc3)CC2)c2ccc(F)cc2)cc1
inactive: Potency [13] > 46 µM | Potency [3] > 46 µM | outcome [14] | Potency [15] | Potency [6] | Potency [7] | Potency [1]
active: Potency [10] 31.6 µM | Potency [25] 7.94 µM | Potency [5] 7.94 µM | Potency [26] 7.94 µM | Potency [8] 39.8 µM

CCCCC[C@@H](/C=C/C=C\CCCCCCCC(=O)O)OO
inactive: activity change, negative = inhibition [1] 3.22% [at 0.59 µM] | activity change, negative = inhibition [2] -19.4% [at 0.478 µM]

CCCN(C/C=C/I)C1CCc2ccc(O)cc2C1 (stereo unspecified)
inactive: Potency [1] | Potency [2]

C/C=C1/C[N@@+]2(C)CC[C@]34C(=C(C=O)[C@H]1C[C@H]32)Nc1ccccc14
inactive: Potency [1] | Potency [2]

CC1OC(=O)[C@@H](C(C)C)NC(=O)C(C(C)C)OC(=O)[C@H](C(C)C)NC(=O)C(C)OC(=O)[C@@H](C(C)C)NC(=O)C(C(C)C)OC(=O)[C@H](C(C)C)NC(=O)C(C)OC(=O)[C@@H](C(C)C)NC(=O)C(C(C)C)OC(=O)[C@H](C(C)C)NC1=O (stereo partly specified)
inactive: Potency [1] | Potency [2]

CCCCCCCCCCCCCCCC(=O)OC[C@H](COP(=O)([O-])OCC[N+](C)(C)C)OC(C)=O
inactive: activity change, negative = inhibition [1] 9.56% [at 6.83 µM] | activity change, negative = inhibition [2] -14.9% [at 3.88 µM]

CC(C)(C)NC[C@H](O)COc1cccc2[nH]c(C#N)cc12
inactive: Potency [1] | Potency [2]

CCCCC/C=C\C/C=C\C/C=C\C=C\[C@H](CCCC(=O)O)OO
inactive: activity change, negative = inhibition [1] 7.53% [at 0.59 µM] | activity change, negative = inhibition [2] -17.5% [at 0.478 µM]

CCOC(=O)CN1C(=O)CC(C[C@@H](O)C2C[C@@H](C)C[C@H](C)C2=O)CC1=O (stereo partly specified)
inactive: Potency [1] | Potency [2]
